In all, about 94,000 compounds went through this assay and about 680 (0.72%) were called active. No stated cut-off is given here; in the data, active means z-score above about 3.2; inactive means the rest. Only a selection was taken, and actives are over-represented in it overall.

The experiment has as its target M-phase inducer phosphatase 2 (Homo sapiens) + Cyclin-dependent kinase 2 (Homo sapiens) + Cyclin-A2 (Homo sapiens) (UniProt P30305+P24941+P20248). Put plainly: primary biochemical HTRF screen for blockers of M-phase inducer phosphatase 2 binding to CDK2/cyclin A (AID 1259370). Conditions: HTRF CDC25B-CDK2/CyclinA binding, anti-His/anti-Flag; stronger effect = higher value. (In general: TR-FRET usually uses a lanthanide donor and a delayed reading to cut background.)
With `CC1=C(c2cccc(Br)c2)S(=O)(=O)N=C1Nc1ccccc1C`, the z-score is -2.29 (inactive).

As to `CCN1CCN(c2c(C(=O)c3ccccc3)cnc3cc4c(cc23)OCCO4)CC1`, the z-score was 2.74 (inactive).

With `C#CCSc1nc2c(c(=O)[nH]1)C(c1ccc(OCCCC)cc1)CC(=O)N2` (stereo not given), the z-score was -1.04 (inactive).

`Cc1cccc(N2CSC3=C(C#N)C(c4ccccc4C)CC(=O)N3C2)c1` (stereo not given): the z-score is 3.61 (active).

For `Cc1nc2sccn2c(=O)c1S(=O)(=O)N1CCOCC1`, the z-score was -0.79 (inactive).

In the case of `CCOC(=O)C(Sc1nc(N2CCOCC2)c2c(c1C#N)CC(C)(C)OC2)c1ccccc1` (stereo not given), the z-score was -1.85 (inactive).

On to `O=c1c(S(=O)(=O)c2ccc(Cl)cc2)c[nH]c2ccc(F)cc12`, for which the z-score was 0.19 (inactive).

Consider `Cc1ccc(C)c(C(=O)CSc2n[nH]c(-c3ccco3)n2)c1`, for which the z-score is 8.74 (active).

Regarding `CC(C)C(=O)Nc1sc2c(c1C(=O)O)CCCC2`, the z-score is -2.62 (inactive).

Take `CCn1c(COC)nc2ccccc21`: the z-score is -0.64 (inactive).

For `N#CC1=C2SCN(c3ccc(F)cc3)CN2C(=O)CC1c1ccc(Br)cc1` (stereo not given), the z-score is 2.31 (inactive).

`CC(C)S(=O)(=O)c1cscc1N/C=C(/C#N)C(=O)c1cccs1`: the z-score is 8.41 (active).

`Cc1ccc2oc(-c3cccc(N4C(=O)c5cccnc5C4=O)c3)nc2c1`: the z-score was 16 (active).

In the case of `CC1=Nc2ccccc2-c2nnc(SCc3ccccc3F)nc2O1`, the z-score is -1.63 (inactive).

In the case of `CCCc1cc(-c2n[nH]c(C)c2-c2ccc3c(c2)OCCO3)c(O)cc1O`, the z-score is 1.36 (inactive).

Consider `CCC12CN3CC(CC)(CN(C1)C3c1cccc(N)c1)C2=O` (stereo not given), for which the z-score is -0.44 (inactive).

As to `COC(=O)c1ccc(N2CSC3=C(C#N)C(c4ccc(Cl)cc4)CC(=O)N3C2)cc1` (stereo not given), the z-score was 7.06 (active).

For `O=C(c1cccnc1)N(c1ccc2oc(=O)sc2c1)S(=O)(=O)c1ccccc1`, the z-score was -1.85 (inactive).

Take `CC(C)NC(=O)Nc1ccc2snnc2c1`: the z-score is 5.16 (active).

On to `CCN1CCCC1CNC(=O)c1sc2nc(C)cc(C)c2c1-n1cccc1` (stereo not given), for which the z-score is -0.15 (inactive).

As for `Cc1nc(C)c(C(=O)Nc2nnc(CC(C)C)s2)s1`, the z-score was -0.08 (inactive).

As for `NC(=O)c1c(NC(=O)c2ccc(Br)o2)sc2c1CCCC2`, the z-score is -10.5 (inactive).

For `O=C(O)CSc1nc2ccccc2c(=O)n1Cc1ccco1`, the z-score is -1.25 (inactive).

Take `CN1CCN(c2cc(NCCCC(=O)O)c3c4c(onc24)-c2ccccc2C3=O)CC1`: the z-score is 0.14 (inactive).

In the case of `Cc1ccc(-c2nnc(C3CCN(S(=O)(=O)c4c(C)cc(C)cc4C)CC3)o2)cc1`, the z-score was 0.05 (inactive).

As for `CCC(C)NC(=O)C1=CC(c2cccs2)=NS(=O)(=O)N1C` (stereo not given), the z-score is -1.72 (inactive).

Take `O=C(CC1Oc2ccccc2NC1=O)NCc1ccco1` (stereo not given): the z-score was -1.29 (inactive).

For the compound `Cc1cc(OCC(=O)Oc2ccc(-n3cnnn3)cc2)cc(C)c1Cl`, the z-score is 0 (inactive).

For the compound `O=C(O)C1C2CCC(O2)C1C(=O)N1CCN(c2ccccc2)CC1` (stereo not given), the z-score was -0.45 (inactive).

Consider `CCOC(=O)c1sc2nc3c(c(-c4ccco4)c2c1N)CCC3`, for which the z-score is -2.78 (inactive).

As to `O=C(NC1CCc2ccccc21)c1cc2c(s1)CCC2` (stereo not given), the z-score is -1.04 (inactive).

Consider `Cc1ccc(NS(=O)(=O)C2CCS(=O)(=O)C2)cc1Cl` (stereo not given), for which the z-score is -1.16 (inactive).

In the case of `CC(=O)Oc1cc2c(C(=O)N3CCN(c4ccccc4)CC3)c(C)oc2c2ccccc12`, the z-score was 10.8 (active).

For the compound `COc1cc(NC(=O)c2nn3c(C(F)(F)F)cc(-c4cccs4)nc3c2Cl)cc([N+](=O)[O-])c1`, the z-score was -3.72 (inactive).

With `CCc1cc2c(cc3c(=O)n(CC(=O)NCCCOC)nc(CC)n32)s1`, the z-score is -1.5 (inactive).

Turning to `C=CCN(c1ccccc1)S(=O)(=O)c1cc(Br)cc2c1N(C(C)=O)C(C)C2` (stereo not given), the z-score was 0.27 (inactive).

On to `CCOC(=O)N1CCN(S(=O)(=O)c2ccc(-n3cnnn3)cc2)CC1`, for which the z-score was -0.58 (inactive).

`COc1ccccc1N1C(=O)C2C(c3ccccc3C)OC3(C(=O)c4ccccc4C3=O)C2C1=O` (stereo not given): the z-score is 0.1 (inactive).

For `CCOc1ccccc1Nc1nc2ccc(Cl)cc2n2nnnc12`, the z-score is -2.08 (inactive).

For `O=C(CSCc1cnn(-c2ccccc2)c1-n1cccc1)Nc1ccc2c(c1)OCCO2`, the z-score was -1.15 (inactive).

Turning to `CCSc1ncc(Cl)c(C(=O)Nc2nc(C)c(C(=O)OCC(C)C)s2)n1`, the z-score was -1.22 (inactive).

In the case of `CC(c1ccccc1)N1CSC2=C(C#N)C(c3ccc(Cl)cc3)CC(=O)N2C1` (stereo not given), the z-score is 1.37 (inactive).

As to `O=C1c2cccnc2C(=O)N1c1ccc(-c2nc3ccccc3o2)cc1`, the z-score is 1.03 (inactive).

Turning to `O=C(/C=C/c1cccc([N+](=O)[O-])c1)Nc1ccc(O)c(-c2nc3ccccc3o2)c1`, the z-score is -3.5 (inactive).

Consider `COc1ccc(-c2noc(COc3cc(C)cc(C)c3C)n2)cc1OC`, for which the z-score is 1.44 (inactive).

(Values after PubChem BioAssay AID1259370 (Center for Chemical Genomics, University of Michigan, 2018).)
